Laboratory results as given in the supplement of paper PMC11732987, “Enantioselective OTUD7B fragment discovery through chemoproteomics screening and high-throughput optimisation” (Communications Chemistry, 2025).

Assays:
Assay in all cases: log2 ratio of Biotin-Ahx-Ub-VS probe labelling (fragment/DMSO); higher = less target engagement (more negative = stronger competition), active = hit call of the paper (q ≤ 0.05, log2 ratio ≤ -1)
Settings in all cases: compound concentration: 200 uM; treatment time: 3 h
USP19 = molecular target: T1, USP19 (UniProt O94966)
T1 sequence (whole entry): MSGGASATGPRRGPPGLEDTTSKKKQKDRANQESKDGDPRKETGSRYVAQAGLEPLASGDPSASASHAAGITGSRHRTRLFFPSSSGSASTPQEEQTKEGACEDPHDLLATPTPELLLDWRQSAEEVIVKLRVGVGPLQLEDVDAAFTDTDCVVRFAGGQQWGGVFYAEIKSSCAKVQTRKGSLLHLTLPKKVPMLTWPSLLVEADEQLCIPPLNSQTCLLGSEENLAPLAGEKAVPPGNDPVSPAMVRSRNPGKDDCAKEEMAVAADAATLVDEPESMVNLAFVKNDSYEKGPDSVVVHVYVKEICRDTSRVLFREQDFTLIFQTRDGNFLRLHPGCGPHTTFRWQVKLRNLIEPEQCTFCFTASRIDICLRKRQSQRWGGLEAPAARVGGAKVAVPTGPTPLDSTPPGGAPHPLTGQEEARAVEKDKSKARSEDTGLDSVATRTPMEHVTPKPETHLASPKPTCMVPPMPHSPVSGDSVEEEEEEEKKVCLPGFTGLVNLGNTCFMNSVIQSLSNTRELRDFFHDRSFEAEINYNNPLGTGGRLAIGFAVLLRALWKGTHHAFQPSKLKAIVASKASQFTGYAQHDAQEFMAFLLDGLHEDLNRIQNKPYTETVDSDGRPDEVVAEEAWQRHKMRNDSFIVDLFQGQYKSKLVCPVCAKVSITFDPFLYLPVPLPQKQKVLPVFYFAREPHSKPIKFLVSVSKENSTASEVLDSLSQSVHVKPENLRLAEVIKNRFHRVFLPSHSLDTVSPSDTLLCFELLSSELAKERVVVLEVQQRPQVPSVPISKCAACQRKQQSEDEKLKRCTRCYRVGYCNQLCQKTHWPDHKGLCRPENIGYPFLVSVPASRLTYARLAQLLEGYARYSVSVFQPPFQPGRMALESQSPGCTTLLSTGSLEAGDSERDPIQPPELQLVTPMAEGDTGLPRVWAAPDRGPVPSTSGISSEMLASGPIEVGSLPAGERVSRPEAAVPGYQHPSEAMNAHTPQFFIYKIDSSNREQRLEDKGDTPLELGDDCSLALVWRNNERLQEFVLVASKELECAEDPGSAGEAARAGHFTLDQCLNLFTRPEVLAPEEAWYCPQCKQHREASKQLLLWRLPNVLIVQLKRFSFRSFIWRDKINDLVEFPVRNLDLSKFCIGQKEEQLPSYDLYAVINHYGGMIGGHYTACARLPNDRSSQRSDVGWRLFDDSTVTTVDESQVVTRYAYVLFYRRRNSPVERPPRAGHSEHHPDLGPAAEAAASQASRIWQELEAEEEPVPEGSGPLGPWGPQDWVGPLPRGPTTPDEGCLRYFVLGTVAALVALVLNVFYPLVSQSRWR
Procedure, shortened: (§1)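 Average log2 ratios of fragment over vehicle were obtained by unpaired t-test from global-median-normalised Spectronaut label-free quantities. Proteins with ≥2 unique peptides were included. HEK293T lysate (495 µg per sample) was treated in triplicate with fragment at 200 µM or vehicle for 3 h, then with Biotin-Ahx-Ub-VS at 0.5 µM final for 1 h, and labelled DUBs were NeutrAvidin-enriched and run by diaPASEF LC-MS/MS.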

USP22 = molecular target: T2, USP22 (UniProt Q9UPT9)
T2 sequence (whole entry): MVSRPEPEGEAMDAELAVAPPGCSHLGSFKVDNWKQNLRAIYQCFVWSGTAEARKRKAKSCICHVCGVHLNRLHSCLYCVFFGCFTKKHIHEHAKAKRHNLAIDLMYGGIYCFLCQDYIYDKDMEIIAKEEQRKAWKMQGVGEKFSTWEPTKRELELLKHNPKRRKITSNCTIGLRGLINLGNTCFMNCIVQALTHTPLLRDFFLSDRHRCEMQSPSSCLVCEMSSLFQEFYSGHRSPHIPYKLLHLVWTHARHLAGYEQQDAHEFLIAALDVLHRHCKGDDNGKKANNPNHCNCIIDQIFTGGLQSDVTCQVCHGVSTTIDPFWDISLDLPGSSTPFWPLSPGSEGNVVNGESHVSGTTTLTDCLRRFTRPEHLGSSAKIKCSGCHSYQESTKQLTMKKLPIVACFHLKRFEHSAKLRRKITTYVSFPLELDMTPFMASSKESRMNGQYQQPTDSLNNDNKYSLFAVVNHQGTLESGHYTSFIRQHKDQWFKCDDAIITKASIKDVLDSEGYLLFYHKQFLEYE
Procedure, shortened: as §1

USP24 = USP24 (UniProt Q9UPU5)
Procedure, shortened: as §1

USP25 = molecular target: T3, USP25 (UniProt Q9UHP3)
T3 sequence (whole entry): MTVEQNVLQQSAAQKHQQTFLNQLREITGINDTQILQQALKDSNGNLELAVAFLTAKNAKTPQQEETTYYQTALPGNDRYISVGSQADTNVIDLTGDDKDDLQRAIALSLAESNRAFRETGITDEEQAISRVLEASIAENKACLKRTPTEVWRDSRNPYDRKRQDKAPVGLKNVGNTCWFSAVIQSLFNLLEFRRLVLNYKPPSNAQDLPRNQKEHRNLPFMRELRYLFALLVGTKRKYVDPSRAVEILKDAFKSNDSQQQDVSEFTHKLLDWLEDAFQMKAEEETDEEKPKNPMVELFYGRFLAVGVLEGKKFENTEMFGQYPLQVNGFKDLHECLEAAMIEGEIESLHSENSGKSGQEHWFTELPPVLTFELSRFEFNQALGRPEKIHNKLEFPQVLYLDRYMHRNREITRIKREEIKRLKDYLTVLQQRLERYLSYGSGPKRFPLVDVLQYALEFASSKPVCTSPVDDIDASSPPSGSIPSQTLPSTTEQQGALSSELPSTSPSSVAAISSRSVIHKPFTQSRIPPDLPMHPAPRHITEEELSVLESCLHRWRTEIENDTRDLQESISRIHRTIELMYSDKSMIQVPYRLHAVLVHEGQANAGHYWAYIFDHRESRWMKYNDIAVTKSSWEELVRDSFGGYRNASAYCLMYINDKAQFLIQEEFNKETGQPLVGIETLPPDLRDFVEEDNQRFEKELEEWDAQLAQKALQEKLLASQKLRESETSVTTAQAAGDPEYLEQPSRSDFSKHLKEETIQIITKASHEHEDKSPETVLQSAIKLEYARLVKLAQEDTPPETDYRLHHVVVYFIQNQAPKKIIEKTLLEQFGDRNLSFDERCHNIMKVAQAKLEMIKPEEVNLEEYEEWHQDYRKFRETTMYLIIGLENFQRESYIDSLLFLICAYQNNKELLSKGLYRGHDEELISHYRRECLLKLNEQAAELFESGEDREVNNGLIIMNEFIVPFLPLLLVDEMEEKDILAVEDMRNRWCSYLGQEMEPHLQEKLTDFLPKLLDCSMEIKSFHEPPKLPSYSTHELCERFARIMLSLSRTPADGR
Procedure, shortened: as §1

USP28 = molecular target: T4, USP28 (UniProt Q96RU2)
T4 sequence (whole entry): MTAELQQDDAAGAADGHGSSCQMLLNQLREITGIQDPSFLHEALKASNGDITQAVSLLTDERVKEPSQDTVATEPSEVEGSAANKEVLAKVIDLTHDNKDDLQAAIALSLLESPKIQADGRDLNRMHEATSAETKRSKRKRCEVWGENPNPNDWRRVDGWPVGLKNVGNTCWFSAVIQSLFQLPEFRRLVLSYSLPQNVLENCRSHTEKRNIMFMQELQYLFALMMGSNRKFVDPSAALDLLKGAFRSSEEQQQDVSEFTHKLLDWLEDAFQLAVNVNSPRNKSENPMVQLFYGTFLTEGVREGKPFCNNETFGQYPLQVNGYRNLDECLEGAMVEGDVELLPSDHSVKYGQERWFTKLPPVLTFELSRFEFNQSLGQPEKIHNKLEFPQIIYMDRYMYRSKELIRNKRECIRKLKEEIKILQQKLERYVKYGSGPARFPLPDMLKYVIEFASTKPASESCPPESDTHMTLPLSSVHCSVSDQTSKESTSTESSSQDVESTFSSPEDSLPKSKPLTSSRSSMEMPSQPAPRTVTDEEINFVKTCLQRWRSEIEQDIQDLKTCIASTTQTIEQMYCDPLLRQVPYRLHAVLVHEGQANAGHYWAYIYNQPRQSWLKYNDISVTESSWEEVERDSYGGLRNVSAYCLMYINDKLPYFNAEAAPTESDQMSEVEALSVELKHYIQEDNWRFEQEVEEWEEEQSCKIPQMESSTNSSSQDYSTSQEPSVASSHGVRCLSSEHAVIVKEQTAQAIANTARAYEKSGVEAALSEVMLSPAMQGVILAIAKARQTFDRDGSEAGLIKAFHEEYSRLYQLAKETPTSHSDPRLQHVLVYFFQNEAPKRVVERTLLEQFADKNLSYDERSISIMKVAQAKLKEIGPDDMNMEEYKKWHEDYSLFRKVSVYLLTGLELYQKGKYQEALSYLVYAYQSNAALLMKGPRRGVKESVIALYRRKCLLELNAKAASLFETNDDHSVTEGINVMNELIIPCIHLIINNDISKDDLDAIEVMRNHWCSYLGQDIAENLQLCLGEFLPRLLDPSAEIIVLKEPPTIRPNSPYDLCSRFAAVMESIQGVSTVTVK
Procedure, shortened: as §1

Measured: log2 ratio of Biotin-Ahx-Ub-VS probe labelling

Chain of USP24 (Q9UPU5 whole entry): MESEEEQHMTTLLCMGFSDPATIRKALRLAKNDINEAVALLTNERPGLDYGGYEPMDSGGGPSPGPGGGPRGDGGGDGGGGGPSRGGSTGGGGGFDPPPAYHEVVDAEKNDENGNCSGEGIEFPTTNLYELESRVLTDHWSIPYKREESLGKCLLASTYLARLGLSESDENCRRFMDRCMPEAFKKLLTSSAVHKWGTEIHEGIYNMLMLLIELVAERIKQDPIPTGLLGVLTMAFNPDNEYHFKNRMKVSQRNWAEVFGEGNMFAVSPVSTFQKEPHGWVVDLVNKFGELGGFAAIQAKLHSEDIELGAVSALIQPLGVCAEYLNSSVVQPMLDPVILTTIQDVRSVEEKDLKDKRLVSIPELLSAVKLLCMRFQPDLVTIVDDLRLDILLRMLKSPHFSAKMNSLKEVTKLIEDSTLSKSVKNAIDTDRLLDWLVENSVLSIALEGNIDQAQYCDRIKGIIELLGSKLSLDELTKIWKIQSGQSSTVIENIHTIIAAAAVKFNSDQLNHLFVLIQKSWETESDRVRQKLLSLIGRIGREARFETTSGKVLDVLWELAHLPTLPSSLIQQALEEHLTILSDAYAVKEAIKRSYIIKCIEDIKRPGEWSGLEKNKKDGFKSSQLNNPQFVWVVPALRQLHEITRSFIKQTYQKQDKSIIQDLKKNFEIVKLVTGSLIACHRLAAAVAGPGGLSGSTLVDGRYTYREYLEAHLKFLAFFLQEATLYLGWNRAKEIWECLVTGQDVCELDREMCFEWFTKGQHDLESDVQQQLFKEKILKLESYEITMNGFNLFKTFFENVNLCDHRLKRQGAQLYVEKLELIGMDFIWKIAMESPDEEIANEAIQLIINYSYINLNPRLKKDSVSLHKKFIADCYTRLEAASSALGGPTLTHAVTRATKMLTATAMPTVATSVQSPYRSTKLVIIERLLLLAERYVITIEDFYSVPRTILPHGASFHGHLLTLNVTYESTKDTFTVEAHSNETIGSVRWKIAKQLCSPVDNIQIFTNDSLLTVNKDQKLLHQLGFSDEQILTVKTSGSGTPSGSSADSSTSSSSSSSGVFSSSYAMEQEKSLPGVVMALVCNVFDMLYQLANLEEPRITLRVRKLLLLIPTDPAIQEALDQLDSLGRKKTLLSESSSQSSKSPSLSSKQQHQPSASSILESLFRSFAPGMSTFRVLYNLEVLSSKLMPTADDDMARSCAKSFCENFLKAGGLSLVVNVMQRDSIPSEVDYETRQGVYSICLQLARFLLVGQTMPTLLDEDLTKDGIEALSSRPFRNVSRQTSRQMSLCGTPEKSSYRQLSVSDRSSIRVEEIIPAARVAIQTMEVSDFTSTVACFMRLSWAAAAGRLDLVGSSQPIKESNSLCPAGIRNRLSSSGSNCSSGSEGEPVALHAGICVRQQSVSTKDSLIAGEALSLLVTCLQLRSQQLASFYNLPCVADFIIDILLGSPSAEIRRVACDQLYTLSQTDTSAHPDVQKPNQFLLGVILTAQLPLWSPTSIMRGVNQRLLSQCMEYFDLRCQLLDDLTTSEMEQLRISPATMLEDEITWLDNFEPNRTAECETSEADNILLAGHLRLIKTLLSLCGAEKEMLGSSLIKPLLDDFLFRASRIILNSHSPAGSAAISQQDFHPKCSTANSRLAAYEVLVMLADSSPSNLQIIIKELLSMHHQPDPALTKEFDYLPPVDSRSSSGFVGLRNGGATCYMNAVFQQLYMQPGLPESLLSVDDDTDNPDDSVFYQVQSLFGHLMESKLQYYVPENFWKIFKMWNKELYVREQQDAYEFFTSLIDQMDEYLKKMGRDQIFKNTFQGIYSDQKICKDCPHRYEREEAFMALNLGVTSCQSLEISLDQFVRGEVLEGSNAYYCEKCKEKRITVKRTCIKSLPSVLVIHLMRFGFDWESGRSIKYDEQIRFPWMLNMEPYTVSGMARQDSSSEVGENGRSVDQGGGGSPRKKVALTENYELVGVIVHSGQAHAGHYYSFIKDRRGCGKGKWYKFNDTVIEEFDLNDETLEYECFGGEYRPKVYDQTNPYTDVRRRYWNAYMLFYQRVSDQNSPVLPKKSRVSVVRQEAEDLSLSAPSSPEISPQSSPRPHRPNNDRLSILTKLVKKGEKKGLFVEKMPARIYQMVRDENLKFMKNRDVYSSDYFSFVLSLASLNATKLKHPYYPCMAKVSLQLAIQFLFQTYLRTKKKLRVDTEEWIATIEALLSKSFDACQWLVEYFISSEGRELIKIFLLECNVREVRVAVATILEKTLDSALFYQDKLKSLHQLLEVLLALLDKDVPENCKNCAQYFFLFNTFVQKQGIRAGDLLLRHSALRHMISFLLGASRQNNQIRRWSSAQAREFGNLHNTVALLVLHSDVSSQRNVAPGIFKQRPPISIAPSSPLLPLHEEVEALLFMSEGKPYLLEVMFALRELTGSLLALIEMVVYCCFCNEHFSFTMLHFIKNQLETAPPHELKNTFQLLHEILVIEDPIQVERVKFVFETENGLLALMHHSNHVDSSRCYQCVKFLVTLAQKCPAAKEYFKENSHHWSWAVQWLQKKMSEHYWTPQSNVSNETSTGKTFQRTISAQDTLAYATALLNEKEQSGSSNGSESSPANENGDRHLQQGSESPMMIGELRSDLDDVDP

COc1ccc(C2CCCN2C(=O)CCl)c(OC)c1 (stereo not given)
inactive: USP19 -0.593 | USP22 -0.361 | USP24 -0.807 | USP25 -0.175 | USP28 -0.41
